Screens: PubChem BioAssay, National Center for Advancing Translational Sciences (NCATS)
A selection: hits, their analogues and other compounds. The true share with any hit is near 12%.
Pf growth 96h – P. falciparum growth inhibition at 96 hours. P. falciparum luciferase reporter growth, 96 h. Potency, µM (series often up to 28.7 µM), without a hit: at the top dose activity change, negative = inhibition, most hits filed as inhibitors. 320,000 compounds, 6.9% hits; further: on the % scale 0 is the no-effect control and ±100 the full control effect
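Two parasite generations (96 h, 37 C, 5% CO2) of compound exposure in infected erythrocytes (0.05% parasitemia, 2% hematocrit). Luciferase-reporter P. falciparum; decreased luminescence indicates inhibited growth, aimed at apicoplast-acting delayed death.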
SARS PLP yeast – blocks SARS-CoV papain-like protease in a yeast assay; S. cerevisiae expressing SARS-CoV PLpro, growth rescue; Potency, µM (series often up to 32.9 µM), inactives show top-dose activity, positive = growth rescue, most hits filed as activators; 330,000 compounds, 0.19% hits; AID 485353; calls by dose curve; further: 0% is about no effect; nearly all actives have a fitted effect of over 55% in size
Sm TGR block – inhibitors of Schistosoma mansoni thioredoxin glutathione reductase. AID 485364. Q962Y6. Potency, µM (series often up to 114 µM), for the others: top-dose activity change, negative = inhibition, most hits filed as inhibitors. purified TGR, DTNB reduction, TNB absorbance 405 nm. 360,000 compounds, 3% hits; further: on the % scale 0 is the no-effect control and ±100 the full control effect; nearly all actives have a fitted effect of over 60% in size
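TGR 20 nM + NADPH 100 uM (dispensed conc.), cpd preinc 15 min RT; start with NADPH (500 uM addition) then DTNB (15 mM addition). Kinetic TNB absorbance, 405 nm filter. Four-parameter Hill fit across titration.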
AmpC detergent – inhibitors of E. coli AmpC beta-lactamase with detergent; AmpC hydrolysis of nitrocefin, absorbance 480 nm, 0.01% Triton; 370,000 compounds, 0.041% hits; AID 485294; Potency, µM (top dose mostly 114 µM), without a hit: at the top dose activity change, negative = inhibition, hits mostly inhibitors;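 further: 0% = no-compound wells and -100% = no-enzyme wells; nearly all actives have a fitted effect of over 25% in size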
Target sequence (P00811 whole entry, looked up): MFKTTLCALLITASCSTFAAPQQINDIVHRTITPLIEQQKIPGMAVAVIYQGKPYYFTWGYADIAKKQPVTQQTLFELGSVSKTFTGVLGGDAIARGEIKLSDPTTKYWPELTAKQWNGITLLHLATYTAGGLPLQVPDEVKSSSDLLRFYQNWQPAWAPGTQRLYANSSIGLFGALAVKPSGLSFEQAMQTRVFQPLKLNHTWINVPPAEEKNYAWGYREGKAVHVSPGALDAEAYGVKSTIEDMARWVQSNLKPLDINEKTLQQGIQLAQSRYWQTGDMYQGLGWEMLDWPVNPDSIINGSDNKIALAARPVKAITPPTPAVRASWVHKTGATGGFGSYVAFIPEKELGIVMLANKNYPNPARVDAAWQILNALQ
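AmpC (5.3 nM in the dispensed reagent) in 20 mM phosphate pH 7.0 with 0.01% (detergent screen) or 0.0001% Triton X-100 was preincubated with compounds for 15 min at room temperature. Nitrocefin was then added from an 800 uM solution, and hydrolysis was followed at 480 nm.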
Pf growth 48h – P. falciparum growth inhibition at 48 hours (one generation). Potency, µM (top dose mostly 28.7 µM), without a hit: top-dose activity change, negative = inhibition, actives largely listed as inhibitors. 310,000 compounds, 5.9% hits. P. falciparum luciferase growth in erythrocytes, 48 h; further: on the % scale 0 is the no-effect control and ±100 the full control effect
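Here the parasites carry a stable luciferase gene and grow inside erythrocytes in Albumax-based RPMI medium with compound for one erythrocytic cycle. Activity is scored as loss of luminescent signal.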
AmpC no deterg – blocks E. coli AmpC beta-lactamase in detergent-free assay | P00811 | AmpC nitrocefin hydrolysis, absorbance 480 nm, 0.0001% Triton | AID 485341 | 330,000 compounds, 0.52% hits | Potency, µM (highest dose often 57.1 µM), inactives show at the highest dose activity change, negative = inhibition, usual class: inhibitors;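 further: plate controls were no compound for no effect and no enzyme for full effect; nearly all actives have a fitted effect of over 20% in size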
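AmpC (5.3 nM in the dispensed reagent) in 20 mM phosphate pH 7.0 with 0.01% (detergent screen) or 0.0001% Triton X-100 was preincubated with compounds for 15 min at room temperature. Nitrocefin was then added from an 800 uM solution, and hydrolysis was followed at 480 nm.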
Active calls of the source: *; ? = inconclusive; · = not tested or not shown; [ ] = dose if it differs, or a comment. Unless noted, the call rests on the fitted dose curve; in most records, active means well fitted curve in the direction sought with a large enough effect; inconclusive means small, poorly fitted or top-dose-only effect, or another doubt; inactive means no such curve, though single readings can be large; an effect the other way counts as inactive or inconclusive. Potency means the concentration at half of the fitted maximal effect.

SMILES	Pf growth 96h	SARS PLP yeast	Sm TGR block	AmpC detergent	Pf growth 48h	AmpC no deterg
O=C(c1ccc(S(=O)(=O)N2CCCC2)cc1)N1CCCc2ccccc21	-7%	11%	-2%	-6%	34%	3%
Cc1ccc(N2CN(S(=O)(=O)c3cccc([N+](=O)[O-])c3)c3nc4ccccc4nc32)cc1	?	4%	45µM*	3%	-21%	1%
O=C(c1csc(Nc2cccc3ccccc23)n1)N1CCCC1	?	-1%	1%	-9%	?	-22%
Cc1ccccc1-c1nc(CS(=O)CC(=O)N2CCC3(CC2)OCCO3)c(C)o1 (stereo unspecified)	-26%	?	8.9µM*	12%	?	110%
O=C(CCCn1c(SCC(=O)NCCc2ccccc2)nc2ccccc2c1=O)NCC1CCCO1 (stereo unspecified)	-25%	7%	-2%	1%	?	-29%
Nc1nc(SCC(=O)N2CCCC2)[nH]c(=O)c1NC(=O)c1cccs1	14%	0%	2%	5%	7%	-20%
COc1ccc(N2C(=O)NC(NS(=O)(=O)c3ccc(NC(C)=O)cc3)(C(F)(F)F)C2=O)cc1 (stereo unspecified)	9.3µM*	-3%	0%	-13%	0%	-6%
CC1=CC2/C=C(\C)CCC(O)C(O)/C=C/C(=O)C23C(=O)NC(CC(C)C)C3C1C (stereo unspecified)	11%	0%	4µM*	6%	?	126%
Oc1c(C(c2cccc(Cl)c2)N2CCOCC2)sc2nc(-c3ccco3)nn12 (stereo unspecified)	·	·	-1%	2%	·	·
CCNc1c(NS(=O)(=O)c2ccc(Cl)s2)c(=O)oc2ccccc12	4%	-7%	0%	-5%	3%	-35%
O=C(/C=C/c1ccccc1)N1CCN(Cc2cc(=O)n3nc(-c4ccccc4)sc3n2)CC1	·	·	-1%	19%	·	·
CCCCC(=O)Nc1cccc(-c2nc3ncccc3o2)c1	12µM*	1%	6%	?	?	-9%
CC1CC(=O)Nc2cc([N+](=O)[O-])ccc2N1 (stereo unspecified)	-1%	0%	3%	5%	23%	-7%
CCOC(=O)c1ccc2c(c1)C1C=CCC1C(C(=O)OCC)N2 (stereo unspecified)	3%	0%	32µM*	?	12µM*	-8%
O=c1c2ccccc2[nH]c2ccccc12	1.5µM*	-39%	-15%	-6%	1.7µM*	-14%
CCc1nc2ccccc2nc1N1CCN(S(=O)(=O)c2ccccc2)CC1	15µM*	-1%	11%	9%	?	-1%
O=C(NCc1cccnc1)c1nn(-c2ccccc2F)nc1CO	·	·	-4%	3%	·	·
COc1ccc(C2(c3ccc(OC)cc3)NC(=O)N(CC(=O)Nc3ccc(OC(F)F)cc3)C2=O)cc1	?	4%	10%	-11%	12µM*	-32%
Cc1ccc2c(c1)N(C(=O)N1CCC(C(=O)NCc3ccco3)CC1)CC(C)O2 (stereo unspecified)	·	·	3%	17%	·	·
CC(=O)c1ccc(N2CCN(c3ccc4cc(S(=O)(=O)N5CCCCC5)ccc4n3)CC2)cc1	·	·	1%	-2%	·	·
CSc1nc2nc3c(c(=O)n2[nH]1)CCCC3	19%	?	54%	0%	10%	-10%
COc1ccccc1Nc1nc(C)nc(N)c1S(=O)(=O)c1ccccc1	·	·	6%	-1%	·	·
Cc1cc(Cl)ccc1OCC(=O)Nc1nc(-c2cccs2)cs1	0%	-13%	6%	1%	34%	18µM*
